The text below walks through data of PubChem BioAssay (Tox21).

Molecules are shown by their SMILES. Calls of active or inactive are those of the source. Calls follow the shape of the dose curve; as a rule, active = well fitted curve in the direction sought with a large enough effect in the repeat runs; inconclusive = weak or mixed curves; inactive = flat fitted curve, though single readings scatter.
% is scaled to controls: 0 for no effect and ±100 for the full control effect.

The nature of the assay: qHTS assay to test for compound auto fluorescence at 590 nm (red) in HEK293 cell free culture (AID 720683). The conditions noted are these: cell-free medium autofluorescence, Ex540/Em590 red; series mostly up to 91.3 µM; fluorescence, % of fluorescent control: at the top concentration. An excerpt: U.S. Tox21 Program National Center for Advancing Translational Sciences [NCATS] NIH Chemical Genomics Center [NCGC] U.S. Environmental Protection Agency [EPA] National Institutes of Environmental Health Sciences [NIEHS] National Toxicology Program [NTP] U.S. Food and Drug Administration [FDA] Tox21 Assay Overview: Compound auto fluorescence often interferes with screening of the compound library against various biological targets and signaling pathways. Some of these compounds may have fluorophoric properties. Such properties may interfere with the assay outputs resulting in false positives and/or negatives. To decrease such complications and ensure the compound activities are relevant in terms of biological response, the Tox21 10K compound library was screened for auto fluorescence. From the fluorophores used as reporter signals in our screening assays, the auto fluorescence equivalencies of compounds against three fluorophores have been evaluated: Triamterene, Fluorescein and Rose Bengal sodium for blue, green and red fluorescence, respectively. The fluorescence intensities were measured using Excitation/Emission wavelengths at 405/460nm, 485/535nm and 540/590nm for blue, green and red labels, respectively. This assay includes the red fluorescence data.
Tox21 Assay Protocol Summary: 5 uL of culture medium (DMEM containing 10% FBS) per well was dispensed into black wall/clear bottom 1536-well plates using a Multidrop Combi Dispenser (ThermoFisher Scientific, Waltham, MA). After 23 nL compound or DMSO vehicle was transferred into assay plate by a pintool work station (Kalypsys, San Diego, CA), fluorescence intensities in the assay plates were measured by an Envision (PerkinElmer, Shelton, CT) plate reader using three labels for measuring blue, green and red fluorescence at […] 460, 535 and 590nm respectively.
Background: In qHTS, concentration-response curves come from the screen itself.
In the case of `COc1cc(Cl)c(OC)cc1N`, the “fluorescence, % of fluorescent control” value was 0.12% (inactive).

As for `C=CCOC(=O)CCC1CCCCC1`, the “fluorescence, % of fluorescent control” value was 0.0807% (inactive).

Turning to `CC1(c2ccccc2)OC(C(=O)O)=CC1=O` (stereo not given), the “fluorescence, % of fluorescent control” value is -0.473% [at 46 µM] (inactive).

As to `CCCCOC(=O)CCCCCCCC(=O)OCCCC`, the “fluorescence, % of fluorescent control” value is 0.0258% (inactive).

Regarding `CNCCCCOc1ccccc1Cc1ccccc1`, the “fluorescence, % of fluorescent control” value was 0.615% [at 46 µM] (inactive).

As for `C[N+]1(C)CCC(OC(=O)C(O)(c2ccccc2)C2CCCC2)C1` (stereo not given), the Potency result was “inactive”.

On to `OCCN1CCN(CCCN2c3ccccc3C=Cc3ccccc32)CC1`, for which the Potency entry was “inactive”.

With `CCCCCCCC#N`, the “fluorescence, % of fluorescent control” value was -0.147% (inactive).

In the case of `CCCCCCCCCCCCCCCCCCOS(=O)(=O)O`, the “fluorescence, % of fluorescent control” value was -0.0678% (inactive).

Turning to `CC(C)C[C@H]1C(=O)N2CCC[C@H]2[C@]2(O)O[C@](NC(=O)[C@@H]3C=C4c5cccc6[nH]c(Br)c(c56)C[C@H]4N(C)C3)(C(C)C)C(=O)N12`, the Potency entry is “inactive”.

`CC1=CC=C(C(C)C)CC1`: the “fluorescence, % of fluorescent control” value was -0.0254% (inactive).

Regarding `Cc1oc(-c2ccccc2)nc1CCOc1cccc2c1ccn2CCC(=O)O`, the “fluorescence, % of fluorescent control” value is 0.17% (inactive).

As for `C=C(C)C(=O)OCCOCC`, the “fluorescence, % of fluorescent control” value was -0.0352% (inactive).

For `C=CCOc1ccccc1OCC(O)CNC(C)C` (stereo not given), the fluorescence, % of fluorescent control is 0.179% [at 18.6 µM] (inactive).

For `O=C(O)C1(C(=O)Nc2ccc(Cl)cc2Cl)CC1`, the “fluorescence, % of fluorescent control” value is -0.0035% (inactive).

`CN1CCC(N(Cc2cccs2)c2ccccc2)CC1`: the “fluorescence, % of fluorescent control” value was -0.447% [at 46 µM] (inactive).

On to `Nc1cccc([N+](=O)[O-])c1`, for which the “fluorescence, % of fluorescent control” value is -0.0039% (inactive).

Take `CC(=O)[O][Al][O]C(C)=O`: the Potency entry was “inactive”.

On to `CC1=CC[C@H](C(C)C)C=C1`, for which the “fluorescence, % of fluorescent control” value was -0.128% (inactive).

As for `CN1C[C@H]2c3ccccc3Oc3ccc(Cl)cc3[C@@H]2C1`, the “fluorescence, % of fluorescent control” value was 0.0606% [at 46 µM] (inactive).

In the case of `CN(C)c1ccc(/C=C/c2ccc([N+](=O)[O-])cc2)cc1`, the fluorescence, % of fluorescent control was -0.187% [at 3.72 µM] (inactive).

In the case of `COc1ccc(S(=O)(=O)N2C(=O)[C@@](c3ccccc3OC)(N3C[C@H](O)C[C@H]3C(=O)N(C)C)c3cc(Cl)ccc32)c(OC)c1`, the “fluorescence, % of fluorescent control” value is -0.144% (inactive).

For the molecule `CC(C)(CO)[N+](=O)[O-]`, the “fluorescence, % of fluorescent control” value was -0.178% (inactive).

As for `O=P(O)(OCc1ccccc1)OCc1ccccc1`, the “fluorescence, % of fluorescent control” value is 0.0185% (inactive).

Turning to `N=c1ccn2c(n1)O[C@H]1[C@H](O)[C@@H](CO)O[C@H]12`, the Potency result is “inactive”.

In the case of `NCc1ccccc1Sc1ccccc1CO`, the “fluorescence, % of fluorescent control” value was -0.0415% [at 46 µM] (inactive).

With `CCCCCCCCO[C@@H]1O[C@H](CO)[C@@H](O)[C@H](O)[C@H]1O`, the “fluorescence, % of fluorescent control” value was 0.0646% (inactive).

As for `O=S(c1cc(Cl)cc(Cl)c1O)c1cc(Cl)cc(Cl)c1O`, the “fluorescence, % of fluorescent control” value is -0.735% [at 46 µM] (inactive).

Take `Cc1c(N)cccc1[N+](=O)[O-]`: the “fluorescence, % of fluorescent control” value was -0.122% [at 95.7 µM] (inactive).

For `CCN(CC)CCNC(=O)c1cc(Br)c(N)cc1OC`, the “fluorescence, % of fluorescent control” value was 0.112% [at 46 µM] (inactive).

In the case of `C[C@@H]1C[C@H]2O[C@@]3(O[C@@H]2C(C)(C)O)[C@H](O)[C@@]2(C)[C@@H]4CC[C@H]5C(C)(C)[C@@H](O[C@@H]6OC[C@@H](O)[C@H](O)[C@H]6O)CC[C@@]56C[C@@]46CC[C@]2(C)[C@@H]13`, the “fluorescence, % of fluorescent control” value is 0.0428% (inactive).

On to `CCN(CC)CCOC(=O)C(Cc1cccc2ccccc12)CC1CCCO1` (stereo not given), for which the fluorescence, % of fluorescent control is 0.0006% [at 18.6 µM] (inactive).

`COCC(C)OC(C)=O` (stereo not given): the “fluorescence, % of fluorescent control” value was -0.0403% (inactive).

With `CCOC(=O)Cc1cccc2ccccc12`, the “fluorescence, % of fluorescent control” value is -0.221% (inactive).

Take `Clc1ccc(Cn2c(CN3CCCC3)nc3ccccc32)cc1`: the fluorescence, % of fluorescent control was 0.147% [at 18.6 µM] (inactive).

Regarding `c1ccc(CNCCNCc2ccccc2)cc1`, the “fluorescence, % of fluorescent control” value is 0.0849% [at 46 µM] (inactive).

On to `Brc1c2ccccc2c(Br)c2ccccc12`, for which the fluorescence, % of fluorescent control was 0.0422% [at 3.72 µM] (inactive).

Regarding `CCC(Cl)CCC(Cl)C(Cl)CC(Cl)C(Cl)C(Cl)CCl` (stereo not given), the “fluorescence, % of fluorescent control” value was -0.116% (inactive).

`NCC(=O)O`: the “fluorescence, % of fluorescent control” value is 0.0224% [at 46 µM] (inactive).

Consider `CCC(CC)Nc1ccc(C)c(C)c1`, for which the “fluorescence, % of fluorescent control” value is 0.578% (inactive).
